Our source for the inhibition values is PubChem BioAssay AID777 (Sanford-Burnham Center for Chemical Genomics, 2007).

About 19,000 (20%) of roughly 96,000 compounds were called active. The list is a sample of the results. Unmarked numbers belong to inactive results.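 How the source made its calls: active means blocking of liver enzyme CYP2C9 beyond about 50% at 5 µM (limit read from the data); inactive means the rest.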

Cytochrome P450 2C9 (Homo sapiens), sequence (P11712 whole entry, looked up): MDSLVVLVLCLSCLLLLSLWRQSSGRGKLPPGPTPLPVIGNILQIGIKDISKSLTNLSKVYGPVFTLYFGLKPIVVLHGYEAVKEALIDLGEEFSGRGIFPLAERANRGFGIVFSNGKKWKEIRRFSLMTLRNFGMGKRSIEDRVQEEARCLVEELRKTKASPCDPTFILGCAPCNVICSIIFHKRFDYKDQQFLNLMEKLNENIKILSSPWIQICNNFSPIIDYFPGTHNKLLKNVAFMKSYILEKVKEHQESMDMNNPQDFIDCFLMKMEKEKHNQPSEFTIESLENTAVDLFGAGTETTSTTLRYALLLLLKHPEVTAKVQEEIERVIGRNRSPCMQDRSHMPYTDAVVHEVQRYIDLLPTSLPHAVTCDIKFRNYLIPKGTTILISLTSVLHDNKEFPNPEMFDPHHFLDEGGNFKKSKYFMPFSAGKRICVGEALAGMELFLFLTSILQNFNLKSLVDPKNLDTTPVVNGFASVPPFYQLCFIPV

This experiment concerns the target Cytochrome P450 2C9 (Homo sapiens) (UniProt P11712). Nature of the experiment: blockers of cytochrome P450 2C9 activity – biochemical, luminescence, ADME assay, primary screen (AID 777). Conditions: CYP2C9 Supersomes, luciferin-H conversion, at 5 µM, active compounds read high.
Take `COc1ccc(NC(=O)CSc2nc(N)c(-c3ccccc3)c(=O)[nH]2)cc1`: the inhibition was 3.1%.

For `COc1cccc(CN2C(=O)CCC2(C)C(=O)NC2CCCCCC2)c1` (stereo not given), the inhibition was -58.7%.

Take `c1ccc2[nH]c(NCCN3CCOCC3)nc2c1`: the inhibition is -29.7%.

As to `Cn1cccc1C(=O)Nc1nccs1`, the inhibition was 2.9%.

Regarding `O=C(NCCN1CCN(Cc2ccccc2)CC1)c1cc2c(=O)[nH]c3ccccc3c2s1`, the inhibition was 31%.

With `COc1ccc(CN2C(=O)CN=C2Nc2ccc(C)cc2C)cc1`, the inhibition is 31.5%.

For `CCOC(=O)C1CCCN(C(=O)c2sc3nc(C)nc(N4CCOCC4)c3c2C)C1` (stereo not given), the inhibition is 23.1%.

With `O=C(CSc1c2c(nc3ccc(Cl)cc13)CCCC2)NCc1ccco1`, the inhibition is 48.3%.

Take `COc1ccc2[nH]cc(/C=C(/C#N)S(=O)(=O)c3ccccc3)c2c1`: the inhibition is 95.4% (active).

As for `COc1ccc(OCC(=O)N2CCN(C(=O)COc3ccccc3)CC2)cc1`, the inhibition is -2.8%.

As to `Cc1ccccc1Nc1nnc(C)c(=O)[nH]1`, the inhibition is 2.7%.

Consider `CCOC(=O)c1c(C(C#N)C#N)cc(C)nc1C`, for which the inhibition was 41.1%.

As for `COc1ccccc1N1CCN(C(=O)c2c(-c3c(Cl)cccc3Cl)noc2C)CC1`, the inhibition is 88% (active).

Turning to `O=C(NCc1ccco1)c1cc(-c2cccnc2)nc2ccc(Cl)cc12`, the inhibition was 17.9%.

For `O=C(NCCc1ccccn1)c1cc(C(=O)C2CCCCC2)c[nH]1`, the inhibition is 10.3%.

Regarding `Cc1ccc(C(=O)OCC(=O)NCc2ccc3c(c2)OCO3)s1`, the inhibition was 81.5% (active).

On to `N=c1oc2ccccc2cc1C(=O)N/N=C/c1ccccc1`, for which the inhibition is 27.9%.

As for `Cc1cc(C)cc(N(CC(=O)NCC2CCCO2)S(=O)(=O)c2c(C)noc2C)c1` (stereo not given), the inhibition is 64.1% (active).

Regarding `CC(C)(C)NC(=O)C(c1ccco1)N(Cc1ccc2c(c1)OCO2)C(=O)Cn1nnc2ccccc21` (stereo not given), the inhibition is 16.8%.

Take `CCOC(=O)C1=C(C)N=c2s/c(=C\C(=O)OC)c(=O)n2C1c1ccc(OC)cc1` (stereo not given): the inhibition is 6.6%.

For `C=CCN1C(=O)C(Cc2cccc(Cl)c2)S/C1=N/N=C/c1ccco1` (stereo not given), the inhibition is -2.7%.

On to `O=c1cc(CSc2ccc(Cl)cc2)nc(N2CCOCC2)[nH]1`, for which the inhibition is 8.5%.

As for `CCc1nnc(NC(=O)CCC(=O)O)s1`, the inhibition was -9.1%.

As to `c1ccc(-c2nnc3n2NC(c2ccc4c(c2)OCO4)S3)cc1` (stereo not given), the inhibition was 21.6%.

Regarding `COC(=O)c1ccc2c(=O)n(CC3CCCO3)c(=S)[nH]c2c1` (stereo not given), the inhibition was 6.5%.

Turning to `CC(C)(CSc1nncn1/N=C/c1ccco1)NS(=O)(=O)c1ccc(Cl)cc1`, the inhibition was 61.2% (active).

Consider `Cc1ccc(S(=O)(=O)NCc2cn3ccsc3n2)c(C)c1`, for which the inhibition is 21.3%.

With `Cc1ccc(N2C(=O)C3C(c4ccccc4)(C2=O)C3(c2ccccc2)c2ccccc2)cc1` (stereo not given), the inhibition was 28.1%.

For `C(=C\c1ccccc1)/CSc1nnc(-c2cccnc2)n1Cc1ccco1`, the inhibition is 57.6% (active).

In the case of `Cc1ccc(N2C(=O)c3ccccc3C2(O)c2ncc[nH]2)cc1` (stereo not given), the inhibition is -0.7%.

Consider `O=C(NCCN1CCOCC1)c1c(F)c(F)c(F)c(F)c1F`, for which the inhibition was -21.8%.

`Cc1nnsc1S(=O)(=O)Cc1ccccc1Cl`: the inhibition is 3.2%.

As to `COc1ccc(-c2nnc(SC(C)C#N)o2)cc1` (stereo not given), the inhibition was 13.9%.

For `Cn1c(/C(C#N)=C2/CCCCCN2)nc2ccccc21`, the inhibition is 29.5%.

On to `CCOC(=O)CSc1nnc(NC(=O)c2cccc(S(=O)(=O)N3CCCC3)c2)s1`, for which the inhibition is 14.4%.

Consider `CC(=O)c1ccc2c(c1)c1ccccc1n2CC(C)C`, for which the inhibition was 20.5%.

Turning to `O=C(NC1CC2CCCC(C1)N2C(=O)N1CCCCC1)C1CCCCC1` (stereo not given), the inhibition is 25.5%.

With `Cc1ccc(OCC(=O)Nc2ccc(-c3nnc(-c4ccco4)o3)cc2)cc1`, the inhibition was 66.3% (active).

As to `O=P(c1ccc2c(c1)OCCO2)(N1CCOCC1)N1CCOCC1`, the inhibition was 24.8%.

Consider `CSc1ccc(Cl)c(C(=O)OCC(=O)N2CC(C)OC(C)C2)c1` (stereo not given), for which the inhibition is -24.7%.

On to `Cc1ccnc(NC(=O)c2ccc(NC(=O)c3ccco3)cc2)c1`, for which the inhibition is -0.6%.

As to `CSCC[C@H](NC(=O)NCc1cccs1)C(=O)O`, the inhibition was -6.8%.

As for `C/C(=N\NC(=O)Cc1ccc(Cl)cc1)c1ccccn1`, the inhibition was 32.4%.

Regarding `COc1cc(OC)c(C(=O)NC2CCCCCC2)cc1OC`, the inhibition was 34.4%.

Consider `CCOC(=O)C1=C(CSc2nnnn2C)N(C)C(=O)NC1c1ccccc1` (stereo not given), for which the inhibition is -20.4%.

On to `CCC(=O)Nc1cccc(NC(=O)c2cccnc2)c1`, for which the inhibition is 6.5%.

Regarding `CCOP1(=O)C=C(C(C)(C)C)OC1c1ccc(F)cc1` (stereo not given), the inhibition was -21.5%.

`CCOc1ccc(N=Cc2c(O)n(-c3cccc(C)n3)c(=O)c3ccccc23)cc1`: the inhibition was 18%.

Take `CC1(C)CC(CC(=O)O)C(=O)O1` (stereo not given): the inhibition was 4.1%.

On to `CCOC(=O)c1c(C)nc(-c2ccccc2)nc1NC(=O)C(C)C`, for which the inhibition was 23%.

As to `COc1cccc(C(=O)c2cc3ccc(O)cc3oc2=O)c1`, the inhibition was 92.8% (active).

For the compound `O=C(CC1NCCNC1=O)Nc1ccc(Oc2ccccc2)cc1` (stereo not given), the inhibition was 1.6%.

As for `CCOC(=O)c1c(NC(=S)NC(=O)c2ccco2)sc2c1CCCC2`, the inhibition is 0.4%.

With `O=C(CN(CC1CCCO1)C(=O)CNS(=O)(=O)c1ccccc1)NCc1ccccc1` (stereo not given), the inhibition was 2.4%.

With `COc1cc(N=Cc2c(O)[nH]c3ccccc23)cc(OC)c1OC`, the inhibition was 66% (active).

On to `COc1ccccc1Nc1nc(N)nc(CN(C)C2CCCCC2)n1`, for which the inhibition was -18.4%.

For the compound `CCc1nc2ccccc2n(CCOCCOCCn2c(=O)c(CC)nc3ccccc32)c1=O`, the inhibition was 24.5%.

As to `Cc1ccc(C(=O)C[n+]2cc(-c3ccccc3)n3c2CCCCC3)cc1`, the inhibition was -11.7%.

`CC1OC2C(OC1C)N(S(C)(=O)=O)CCN2S(C)(=O)=O` (stereo not given): the inhibition is -6.8%.

`Cc1ccc(S(=O)(=O)NCC(=O)N(CC(=O)NC(C)(C)C)Cc2cccs2)cc1`: the inhibition is -0.5%.

As for `O=C(/C=C/c1cc2c(cc1Br)OCO2)NCc1ccc(Cl)cc1`, the inhibition is -6.4%.

`CCOC(=O)c1c(NC(=O)/C=C/c2ccco2)sc(C)c1C`: the inhibition is -4%.

Regarding `O=C(O)CCC(=O)NCc1ccc2[nH]c3c(c2c1)CCCC3`, the inhibition is -5.1%.

`CCc1ccccc1NC(=O)CSc1nnc([C@@H](NC(=O)OC(C)(C)C)C(C)C)o1`: the inhibition is 20.3%.

For the compound `Cc1cc(C)cc(NC(=O)c2cccc(NC(=O)C3C4CC5OC(=O)C3C5C4)c2)c1` (stereo not given), the inhibition was -1.1%.

With `CC(=O)c1c(C)[nH]c(C(=O)NCCCN2CCCC2)c1C`, the inhibition was -3.6%.

As to `CC(=O)N(CC1CCCO1)C1(C(=O)NC2CCCC2)CCCCC1` (stereo not given), the inhibition was -7.3%.

`Cc1ccc(C)c2[nH]c(=O)c(CCNC(=O)CC(C)C)cc12`: the inhibition is 30.9%.

For the compound `COc1cccc(-c2nnc(SCCOc3ccc4c(C)cc(=O)oc4c3)o2)c1`, the inhibition is 42.3%.

Regarding `O=C(Nc1ccc2c(c1)OCCO2)c1ccc(Cl)c(S(=O)(=O)N2CCCCC2)c1`, the inhibition was 97.2% (active).

As to `O=C(CSCc1ccc(Cl)cc1)N1CCCCC1`, the inhibition is -83.2%.

For `O=C(NCc1ccco1)C1(c2ccc(Cl)cc2)CCCC1`, the inhibition was 58.8% (active).

Regarding `c1cnc(Nc2nc(-c3ccc4ccccc4c3)cs2)nc1`, the inhibition was -3.5%.

Turning to `CCCSc1nsc(N)n1`, the inhibition was 16.4%.

Consider `C=CCn1c(CC(=O)Nc2cccc(OC)c2)nnc1SCC(=O)NC1CCCCC1`, for which the inhibition is 10%.

With `O=C(NCc1ccc(Cl)c(Cl)c1)c1cccnc1`, the inhibition is 14.6%.

For `COc1ccc(/C(O)=C2/C(=O)C(=O)N(c3nc(C)c(C)s3)C2c2ccco2)cc1` (stereo not given), the inhibition is 70.5% (active).

`O=C(O)CC(c1ccccc1)n1cnnn1` (stereo not given): the inhibition was -7.7%.

Regarding `N#Cc1ccsc1NC(=O)CN1CCCCC1`, the inhibition is -15.3%.

For the compound `C=CCn1c(SCc2c(C)noc2C)nc2sc3c(c2c1=O)CCC(C)C3` (stereo not given), the inhibition is 92.7% (active).

As for `CCC1(CC)Cc2ccccc2-c2nc3ccccc3c(=O)n21`, the inhibition was 19.3%.

As to `Cn1c(-c2ccc(F)cc2)cnc1SCC(=O)NCc1ccco1`, the inhibition is 9.5%.

As to `CCOC(=O)C1=C(CC)Nc2ccccc2N=C1NC(=O)c1cccc(S(=O)(=O)N2CCCC2)c1`, the inhibition is 90.2% (active).

As to `O=C(CSc1ccc(/C=N/NC(=O)c2cccc(F)c2)o1)Nc1ccccc1`, the inhibition was 80.3% (active).

Take `Cn1c(=O)c2cn(-c3cccc4ccccc34)cc2n(C)c1=O`: the inhibition is 71.3% (active).

For the compound `COc1ccc(OC)c(Nc2nc(-c3ccc(O)c(O)c3)cs2)c1`, the inhibition is 24.3%.

`CCCN1Cc2cccc(C(=O)NCc3ccccc3)c2C1=O`: the inhibition is 16.3%.

For `CC(=O)N1CCN(C(=O)Nc2cccc(C(F)(F)F)c2)CC1`, the inhibition is 4.5%.

`Cc1nc2cc(-c3ccc(F)cc3)nn2c(N2CCOCC2)c1C`: the inhibition is 8.9%.

Consider `O=c1cc(CSc2ccccn2)nc(N2CCN(c3ccccc3)CC2)[nH]1`, for which the inhibition was 3.6%.

`CCOC(=O)C1=C(CNC2CCCCC2)NC(=O)NC1c1cc(C)ccc1C` (stereo not given): the inhibition is 84.7% (active).

As for `O=C(Nc1nn(Cc2ccccc2F)cc1Br)c1cccs1`, the inhibition was 8%.

As to `Cc1cccc(NC(=O)/C(=C\c2ccco2)NC(=O)c2ccccc2)c1`, the inhibition was 32.5%.

As to `Cc1ccc2c(c1)c1ncn(CCC3=CCCCC3)c(=O)c1n2C`, the inhibition is 87.4% (active).

For the compound `COC(=O)c1[nH]c2ccccc2c1NC(=O)CN1CCCc2ccccc21`, the inhibition is 88.7% (active).

As a reminder, the inhibition is the drop in the measured response relative to a control, in per cent.
